Bioassay records from PubChem.
In the library only some 19% were active in any assay of this set; here they are far more common.
DT40 TDP1 CPT = growth inhibition of DT40 Tdp1-/-;hTDP1 cells with camptothecin (screen for TDP1 inhibitors); chicken DT40 Tdp1-/-;hTDP1 cells + 20 nM CPT, ATP luminescence, 48 h; Potency, µM (doses to about 46.2 µM), for the others: top-dose activity change, negative = growth inhibition, actives largely listed as inhibitors; 420,000 compounds, 12% hits; AID 686979; also: potency is read from the fitted curve at half-maximal effect; nearly all actives have a fitted effect of over 55% in size
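Chicken DT40 Tdp1-/- cells complemented with human TDP1, 400 cells/well, exposed to compounds plus 20 nM camptothecin for at least 48 h at 37 C; viability read as ATP content by CellTiter-Glo luminescence.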
HT1080-NT tox = kills 2HG-producing HT-1080-NT fibrosarcoma cells. Potency, µM (doses to about 46.1 µM), inactives show top-dose activity, negative = less viability, usual class: cytotoxic. 360,000 compounds, 1.6% hits. AID 686970. HT-1080-NT fibrosarcoma viability, CellTiter-Glo ATP luminescence, 48 h;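 also: NT is the 2HG producing partner of a matched IDH1 knockdown line; potency is read from the fitted curve at half-maximal effect; 0% = DMSO-treated cells and -100% = media-only wells without cells; nearly all actives have a fitted effect of over 55% in size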
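Fibrosarcoma NT cells, 750 per well in 5% FBS RPMI, were exposed to compound for 48 hours. Viability: CellTiter-Glo luminescence.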
IL-1B inflam inh = blocks inflammasome-driven IL-1 beta release. THP-1 LPS/ATP IL-1B secretion, AlphaLISA, 16 h; active compounds read low. activity change, % at 57.5 µM. 360,000 compounds, 4.7% hits; in the data active = activity change below about -50%; inconclusive = mostly about -30% to -49%
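THP-1 cells pretreated 1 hr with compounds (up to 57.5 uM final), then stimulated with LPS (250 ng/mL final) plus ATP (1.25 mM final); secreted IL-1B measured by AlphaLISA after 16 hr, decreased signal indicating inhibition.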
ELG1 repair inh = blocks ELG1-dependent DNA repair in HEK293T cells | Potency, µM (titrated, usually from 46.1 µM), inactives show at the top dose activity change, negative = inhibition, most hits filed as inhibitors | 330,000 compounds, 2.3% hits | HEK293T ELG1-luciferase reporter, luminescence, 16 h; DNA damage induced by 5-fluorouridine; also: potency is read from the fitted curve at half-maximal effect; nearly all actives have a fitted effect of over 55% in size
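Quantitative HTS, concentration-response format. 2,000 cells/well co-treated with 5-fluorouridine and compound, 16 hr in 5% CO2 at 37 °C; ONE-Glo luminescence read after 30 min.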
DT40 TDP1 no CPT = qHTS for Inhibitors of human tyrosyl-DNA phosphodiesterase 1 (TDP1): qHTS in cells in absence of CPT. DT40 Tdp1-/- hTDP1 cells, no CPT, ATP luminescence, 48 h. Potency, µM (series often up to 46.2 µM), without a hit: at the highest dose activity change, negative = growth inhibition, hits mostly inhibitors. 420,000 compounds, 15% hits. AID 686978, 2013; also: potency is read from the fitted curve at half-maximal effect; nearly all actives have a fitted effect of over 55% in size
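Growth kinetics read by CellTiter-Glo luminescence after ≥48 hr at 37 °C. Cells: DT40 Tdp1-/- stably carrying human TDP1, 400 per well, compound exposure in the absence of CPT (DMSO vehicle).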
HT1080 IDH1KD tx = kills HT-1080 cells with IDH1 knockdown | HT-1080 IDH1 knockdown viability, ATP luminescence, 48 h | Potency, µM (top dose mostly 46.1 µM), for the others: at the highest dose activity, negative = toxicity, usual class: cytotoxic | 360,000 compounds, 2% hits | AID 686971;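 also: potency is read from the fitted curve at half-maximal effect; 0% = DMSO wells and -100% = cell-free medium wells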
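HT-1080-IDH1KD cells (IDH1 knocked down), 750/well in RPMI with 5% FBS, treated with compound 48 h at 37 degrees C. Viability by CellTiter-Glo luminescence, normalised to DMSO and no-cell wells; concentration-response curves classed.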
* marks the source's active call; other numbers are inactive results; ? = inconclusive; . = no result given; [ ] = another dose, or the depositor's remark. Unless noted, calls follow the shape of the dose curve; as a rule, active = well fitted curve in the direction sought with a large enough effect; inconclusive = small, poorly fitted or top-dose-only effect, or another doubt; inactive = no such curve, though single readings can be large; an effect the other way counts as inactive or inconclusive. Unless noted, % is scaled to controls: 0 for no effect and ±100 for the full control effect.

SMILES	DT40 TDP1 CPT	HT1080-NT tox	IL-1B inflam inh	ELG1 repair inh	DT40 TDP1 no CPT	HT1080 IDH1KD tx
COc1ccc(N(C)S(=O)(=O)c2cccc(C(=O)NCC3CCCCC3)c2)cc1	23µM*	-12%	-50*	?	13µM*	-5%
O=C(c1ccc(-c2ccc(Cl)cc2)o1)N1CCN(c2ccc([N+](=O)[O-])cc2Cl)CC1	5.2µM*	?	0	?	2.6µM*	?
N=C1N=C(N)c2cc3ccccc3cc21	?	.	.	.	24µM*	.
c1ccc2c(c1)CC(N1CCCCC1)c1ccccc1N2 (centres undefined)	-8%	0%	-5	15%	-7%	0%
O=c1oc2ccccc2c2c1nnn2CCO	-2%	-7%	9	12%	6%	-14%
CCCCN(C)S(=O)(=O)c1ccc(C(=O)Nc2nnc(-c3cccs3)o2)cc1	.	.	.	-18%	.	.
Fc1ccc(-c2noc3ncnc(NCCc4ccccc4)c23)cc1	?	.	.	.	16µM*	.
CCn1c(=O)cc(SCC(=O)NCc2ccc(OC)cc2OC)c2ccccc21	-27%	.	.	.	-29%	.
O=C(C1=C[C@@H](c2csc3ccccc23)C[C@@H](OCCCCO)O1)N1CCN(Cc2ccc3c(c2)OCO3)CC1	?	-27%	?	?	?	-26%
CCCc1c(-c2ccc(Cl)cc2)ncn1Cc1cccc(-c2ccccc2)c1	5.2µM*	?	3	.	3.3µM*	?
O=C1CCCC(O)=C1C(C#Cc1ccccc1)C1=C(O)CCCC1=O	3.7µM*	?	-99*	-7%	5.2µM*	?
COc1ccccc1-c1cc(C(F)(F)F)nc(S(=O)(=O)CCCC(=O)Nc2ccc(F)c(Cl)c2)n1	-23%	.	.	.	?	.
Cc1ccc2scc(N3CCCCC3C)c(=O)c2c1 (centres undefined)	-8%	.	.	.	-11%	.
CC1CCN(C(=S)NC(=O)c2cccs2)CC1	?	-2%	33	-25%	?	-28%
Nc1cccn2c(-c3ccc(Cl)c(Cl)c3)cnc12	?	-22%	-21	?	?	-6%
N#Cc1c(N)nc(N)nc1Nc1ccc(Br)cc1	?	-3%	5	?	15µM*	1%
CCc1c(C)sc2c1CCN(Cc1ccccc1)C2c1ccccc1 (centres undefined)	7.3µM*	.	.	.	2.9µM*	.
O=[N+]([O-])c1ccc(/C=N/NC(=S)Nc2ccccc2C(F)(F)F)o1	8.2µM*	12%	0	10%	13µM*	1%
CC(C)(C)c1nn(-c2ccccc2)c2[nH]c(=O)c(C=O)cc12	?	-4%	35	?	?	-2%
O=C(Nc1cccc(OC(F)(F)F)c1)c1cccc2c(-c3cccnc3)coc12	23µM*	?	-28	.	21µM*	?
CC(C)CCNC(=O)C(c1ccc(O)cc1)N(Cc1cccs1)C(=O)C1COc2ccccc2O1 (centres undefined)	23µM*	?	-73*	21µM*	16µM*	?
Cc1ccc(S(=O)(=O)Nc2cccc(C(=O)NCCCn3ccnc3)c2)cc1F	-16%	-1%	18	30%	-21%	0%
O=C(COC(=O)CCCN=C1NS(=O)(=O)c2ccccc21)NNC(=O)c1ccccc1	-1%	-4%	12	24%	-6%	-2%
CC(C)Sc1nc2ccccc2n2cnnc12	3%	15%	17	3%	?	7%
O=C(CSc1nc2cc(Cl)ccc2c(=O)n1Cc1ccco1)Nc1ccc(S(=O)(=O)N2CCOCC2)cc1	-24%	0%	-5	?	-20%	1%
SMILES	DT40 TDP1 CPT	HT1080-NT tox	IL-1B inflam inh	ELG1 repair inh	DT40 TDP1 no CPT	HT1080 IDH1KD tx
c1ccc(N2CCN(Cc3ccnc4ccccc34)CC2)cc1	26µM*	-4%	-24	?	21µM*	?
CSc1nc2ccc(NC(=O)c3nn(C(C)C)c(=O)c4ccccc34)cc2s1	18µM*	-3%	-52*	?	?	0%
O=C(NCc1cccc(F)c1)c1cccc2c1C(=O)c1ccc(N3CCCC3)cc1S2(=O)=O	?	0%	0	?	12µM*	0%
Cc1cc(C)c(S(=O)(=O)NC2CC3CCC2C3)c(C)c1 (centres undefined)	-28%	-16%	80	-2%	-24%	-1%
Cn1c2nc(=O)n(-c3ccccc3)c(=O)c-2nc2c1CCCC2	21µM*	-11%	11	.	?	-13%
Cn1c(=O)c2c(nc(CN3CCN(c4ccccc4)CC3)n2Cc2c(F)cccc2Cl)n(C)c1=O	21µM*	0%	32	10µM*	8.2µM*	-7%
CCOc1cc(-c2nc(-c3ccc(-c4ccc(OC)cc4)nc3OC)no2)cc(OCC)c1OCC	18µM*	.	.	.	10µM*	.
O=C(COc1ccc(Cl)cc1Cl)NCC1(N2CCOCC2)CCCCC1	18µM*	-10%	-65*	?	21µM*	-5%
O=C(NCCc1cccs1)C1CC(c2c(Cl)cccc2Cl)=NO1 (centres undefined)	4.1µM*	16%	0	?	7.3µM*	-4%
Cc1ccc(CN2C(=O)C(Cc3ccccc3)Nc3ncnc(N4CCCCC4)c32)cc1 (centres undefined)	18µM*	-1%	-19	1%	?	-4%
CCC1(CC)Cc2ccccc2C(N)=C1C#N	21µM*	-12%	23	0%	21µM*	-12%
Cc1ccc(C)c(NC(=O)CN(C)S(=O)(=O)c2cccc3nsnc23)c1	-29%	.	.	.	?	.
CCC1CN(C(=O)N2CCC(C(=O)NCCc3ccc(OC)c(OC)c3)CC2)c2ccccc2O1 (centres undefined)	?	-3%	13	?	?	-2%
O=C1OC[C@@H]2CCCN2C(=O)[C@H](CC(=O)N(CCO)Cc2ccccc2)C/C=C\CC[C@H]1Cc1ccc(F)cc1	23µM*	-1%	-29	-16%	?	-6%
COC(=O)c1ccccc1NC(=O)c1ccc(-c2nc(COc3ccccc3)c(C)o2)cc1	-2%	.	.	.	1%	.
